Source: PubChem BioAssay (NCATS)
Inconclusive results are not listed. Activity calls are given as the source filed them. Calls come from the whole dose curve; as a rule, active = well fitted inhibition curve with a large enough effect; inconclusive = small, poorly fitted or top-dose-only effect; inactive = flat fitted curve, though single readings scatter.

Biological target: Calcium and integrin-binding protein 1 (Homo sapiens) (UniProt Q99828)
Assay: Primary qHTS for Identification of Calcium Integrin Binding Protein 1 (CIB1) Competitor (AID 1508620);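 note: GST tagged CIB1 binding a fluorescein labelled alphaIIb integrin peptide tracer; top concentration of the series differs between compounds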
Conditions: CIB1-GST / FITC-alphaIIb peptide fluorescence polarization; series mostly up to 114 µM; activity change, negative = inhibition: at the top concentration
Procedure, shortened: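 CIB1-GST (1 uM final) and compound incubated 15 min at room temperature before adding FITC-alphaIIb peptide tracer (100 nM final). Competition for binding read by fluorescence polarization (ex 480, em 540) after another 15 min at room temperature.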
% is set by controls: 0 for no effect and ±100 for the full control effect.

Sequence of Calcium and integrin-binding protein 1 (Homo sapiens) (Q99828 whole entry, looked up): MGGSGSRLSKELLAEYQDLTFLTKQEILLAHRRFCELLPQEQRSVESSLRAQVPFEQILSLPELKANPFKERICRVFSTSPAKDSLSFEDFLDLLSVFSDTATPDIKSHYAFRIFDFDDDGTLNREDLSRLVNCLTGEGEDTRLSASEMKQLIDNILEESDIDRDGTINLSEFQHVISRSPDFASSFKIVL

Structure (SMILES) | activity change, negative = inhibition
CC(C)(C)OC(=O)N1CCN(c2ccc(NCc3cnc(-c4ccc(C#N)cc4)o3)cc2)CC1 | -0.444% (inactive)
Cc1c(C(=O)OCC2CCCC2)[nH]c2c1C(=O)CC(c1ccco1)C2 (stereo unspecified) | 4.49% (inactive)
CC(C)(C)OC(=O)CC(=O)NNC(=O)c1cc2ccccc2[nH]1 | 1.68% (inactive)
Cc1ccc(NC(=O)CN2C(=O)N/C(=C\c3cccn3-c3ccc([S+](N)(=O)[O-])cc3)C2=O)cc1 | -5.38% (inactive)
CCOC(=O)CCc1cc(F)c(S(=O)(=O)N2CCN(S(=O)(=O)c3ccc4c(c3)OCCO4)CC2)cc1F | 5.87% (inactive)
N#Cc1ccc(-c2ccc(CNc3ccc(N4CCOCC4)cc3)o2)cc1 | -7.24% (inactive)
O=C(Nc1ccc(Cl)c([N+](=O)[O-])c1)Nc1nnc(C2CCCCC2)s1 | -0.73% (inactive)
O=C(Cc1ccccc1)Nc1sc2c(c1C(=O)Nc1cccc(Cl)c1)CCCC2 | 2.91% (inactive)
FC(F)(F)c1cccc(N2CCN(C(=S)Nc3ccncc3)CC2)c1 | 2.08% (inactive)
Cc1cccc(CNc2ccnc(-c3cc(C(F)(F)F)cc(C(F)(F)F)c3)n2)c1 | 3.85% (inactive)
COc1cccc(C2c3c(ncn(-c4ccc(C(C)(C)C)cc4)c3=N)Oc3ccc4ccccc4c32)c1 (stereo unspecified) | 24.1% (inactive)
Cc1ccc(CNc2ncnc3ccc(-c4sc(C)nc4C)cc23)o1 | -14.2% (inactive)
c1nc(N2CCOCC2)c2cc(-c3ccc4c(c3)OCO4)ccc2n1 | -2.44% (inactive)
O=C(COc1ccc(F)cc1)NCCc1nc2ccccc2[nH]1 | 0.396% (inactive)
Cc1ccc(OCCn2c(CCNC(=O)c3cccc4[nH]ccc34)nc3ccccc32)cc1 | 7.24% (inactive)
CCOc1ccc(C(=O)Nc2ccc(-c3nc4ccccc4[nH]3)cc2)cc1 | 5.31% (inactive)
